Data published in PubChem BioAssay AID1893 (NMMLSC, 2009).
Among all 5,900 compounds or so, about 120 (2%) were called active. No stated cut-off is given here; in the data, active means percent response mostly above about 71% (no sharp cut-off); inactive means mostly below about 38%. These entries were drawn from the full list.

What follows are compounds tested on MEKK2 (MAP3K2) mutant PB1 domain binding MEK5, human (assay: mutant MEKK2 PB1-MEK5 binding signal retest – biochemical, single concentration, multiplex bead flow cytometry, confirmation (AID 1893;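 further: higher means compound restores mutant binding toward wildtype level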)). Settings: Alexa488-MEK5 binding to MEKK2 mutant, at 10 µM, active compounds read high.

| SMILES | percent response |
| --- | --- |
| O=C(NCCC1=CCCCC1)c1ccc(Cl)c([N+](=O)[O-])c1 | 5% (inactive) |
| COc1cc(-c2nnc(Cn3cc(C(F)(F)F)ccc3=O)o2)cc(OC)c1OC | 1% (inactive) |
| O=C(COC(=O)CNC(=O)c1ccco1)Nc1ccc(F)cc1 | 1% (inactive) |
| FC(F)(F)c1cccc(N/N=C/c2ccccc2)c1 | 28% (inactive) |
| Cc1ccc2c(C)c(C(=O)N3CCN(c4ccncc4)CC3)oc2c1C | 31% (inactive) |
| O=C(NCc1ccccc1Cl)NC(=O)c1csc([N+](=O)[O-])c1 | 1% (inactive) |
| CCCCOC(=O)c1ccc(N2C(=O)CC(N3CCN(C/C=C/c4ccccc4)CC3)C2=O)cc1 (stereo unspecified) | 12% (inactive) |
| O=C1NCC(=O)N(Cc2ccccc2)/C1=C/c1ccccc1 | -16% (inactive) |
| COc1ccc(C(=O)NCC(=O)N/N=C/c2ccc([N+](=O)[O-])o2)cc1OC | -10% (inactive) |
| COC(=O)CCc1sc(Nc2ccc(Br)cc2)nc1-c1ccc(OC)cc1 | 9% (inactive) |
| COc1ccccc1NC(=S)N1CCN(c2ccc(F)cc2)CC1 | -8% (inactive) |
| CCN(CC)CCOc1ccc2c(c1)C(=NNC(=O)c1ccccn1)c1cc(OCCN(CC)CC)ccc1-2 | 75% (active) |
| COC(=O)c1c(NC(=O)COc2ccc(Cl)cc2Cl)sc2c1CC(C)(C)NC2(C)C | 36% (inactive) |
| COc1ccc(CNC(=O)C2CCN(S(C)(=O)=O)CC2)cc1 | 4% (inactive) |
| CC(C)c1ccc(C(=O)NCCCc2ccccc2)cc1 | -5% (inactive) |
| COC(=O)c1c(NC(=O)COC(=O)[C@@H](NS(=O)(=O)c2ccccc2)C(C)C)sc2c1CCC2 | -1% (inactive) |
| Cn1c2ccccc2c(=O)c2c(=O)n(Cc3ccco3)c(COc3ccccc3)nc21 | -6% (inactive) |
| Cc1noc(C)c1S(=O)(=O)N(C)Cc1ccccc1 | 5% (inactive) |
| CCO[C@H]1OC(C(=O)N2CCOCC2)=C[C@@H](c2ccc3c(c2)OCO3)[C@@H]1CCCO | 4% (inactive) |
| COc1cccc(NC(=S)NCCCN2CCOCC2)c1 | 6% (inactive) |
| O=C(/C=C/Nc1ccccc1)c1cnc(-c2ccccc2)s1 | 7% (inactive) |
| CCOc1ccc(S(=O)(=O)NCCCn2ccnc2)cc1NC(C)=O | -6% (inactive) |

| SMILES | percent response |
| --- | --- |
| COCC(C)NC(=O)COc1nncc2ccccc12 (stereo unspecified) | -7% (inactive) |
| COc1cccc(/C(C)=N/Nc2ncc(Cl)cc2Cl)c1 | -3% (inactive) |
| COc1cc(Br)c(-c2sc(Nc3ccccc3)n[n+]2-c2ccccc2)cc1OC | 14% (inactive) |
| c1ccc(CN2CCC(N=C3NN=C(c4ccc5c(c4)OCCO5)CS3)CC2)cc1 | 52% (inactive) |
| CCN1CCN(c2ccc(S(=O)(=O)N3CCCCC3)cc2NC(=O)Cc2c(Cl)cccc2Cl)CC1 | 20% (inactive) |
| C[N+](C)(C)CCNC(=O)c1c(O)c2c([nH]c1=O)CCCC2 | -3% (inactive) |
| CCOC(=O)Cc1csc(NC(=O)CSc2nc(C)cc(=O)[nH]2)n1 | -5% (inactive) |
| O=C(CC1SCCNC1=O)Nc1ccc(Cl)c(Cl)c1 (stereo unspecified) | 4% (inactive) |
| Cc1ccccc1-c1ccc(Nc2ccc(C(=O)N3CCOCC3)cc2)nn1 | 4% (inactive) |
| O=C(O)CC(Cc1ccccc1)C(=O)Nc1ccc([N+](=O)[O-])cc1 (stereo unspecified) | -3% (inactive) |
| CCOC(=O)c1cc2c(nc1NC(=S)Nc1ccccc1)CC(C)(CC)OC2 (stereo unspecified) | -4% (inactive) |
| COC(=O)c1cc(NC(=O)c2cc(C(C)(C)C)nn2Cc2cccc(C)c2)ccc1N1CCOCC1 | -5% (inactive) |
| CCCCCCCCCCOC(=O)Cn1c(COc2ccc(C)cc2)[n+](C)c2ccccc21 | 74% (active) |
| CCOc1ccc(C(c2c(C)[nH][nH]c2=O)c2c(C)[nH][nH]c2=O)cc1OCC | -3% (inactive) |
| COc1ccc(S(=O)(=O)N2CN(CCc3ccc(OC)c(OC)c3)c3nc4ccccc4nc32)cc1 | -4% (inactive) |
| CCOC(=O)CN(C)S(=O)(=O)c1ccc(-c2cc(C(=O)OC)sc2C(F)(F)F)cc1 | -3% (inactive) |
| CN(C)CCCNC(=S)N1CCN(c2nc(-c3ccccc3)cs2)CC1 | 14% (inactive) |
| COc1ccccc1N=C(C)C1=C(O)COC1=O | 7% (inactive) |
| CN1C(=O)/C(=C\c2ccc(-c3ccccc3)o2)SC1=S | -31% (inactive) |
| COc1cccc(CNCCc2c[nH]c3ccccc23)c1OCc1ccccc1F | 9% (inactive) |
| COc1ccc(C2CC(=O)Nc3cc(C)c(C)cc32)c(OC)c1OC (stereo unspecified) | 4% (inactive) |
| Cc1nn(-c2ccccc2)c(NC(=O)c2cccs2)c(-c2ccc(Cl)cc2)c1=O | -4% (inactive) |

| SMILES | percent response |
| --- | --- |
| Clc1ccc(-c2nnc(SCc3nc4ccccc4s3)o2)cc1 | -4% (inactive) |
| Cn1c(=NC(=O)CSCC(=O)N2CCCCC2)sc2ccccc21 | 8% (inactive) |
| Cc1cccc(OCCNC(=O)CSc2ccc(C(F)(F)F)cc2[N+](=O)[O-])c1 | 2% (inactive) |
| CC(C)C(=O)N1c2ccccc2NC2=C(C(=O)CCC2)C1c1ccc(N(C)C)cc1 (stereo unspecified) | 10% (inactive) |
| N=C1/C(=C/c2cccn2-c2cccc([N+](=O)[O-])c2)C(=O)N=C2SC=CN12 | -6% (inactive) |
| CCOc1ccc(S(=O)(=O)N(CC(=O)O)c2ccccc2)cc1 | 1% (inactive) |
| O=C(O)/C=C\C(=O)Nc1ccc(OCc2ccccc2)cc1 | -4% (inactive) |
| CCOC(=O)c1sc2nc(C)nc(SCC(N)=O)c2c1C | 5% (inactive) |
| O=C(OCc1cc(Cl)ccc1OC(F)F)c1cccnc1 | -8% (inactive) |
| O=C(CCCO)N/N=C/c1cc(Br)ccc1O | -1% (inactive) |
| COc1cc(CC(=O)N/N=C/c2ccccc2)c([N+](=O)[O-])cc1OC | 4% (inactive) |
| CN(C)CCCN(C(=O)c1ccc(S(=O)(=O)N2CCCc3ccccc32)cc1)c1nc2ccc(F)cc2s1 | 53% (inactive) |
| CC1CN(C(=O)c2ccccc2NS(=O)(=O)c2cccc([N+](=O)[O-])c2)CC(C)O1 (stereo unspecified) | 0% (inactive) |
| CCOc1nnc(C)c2c(C)n(-c3cccc(Cl)c3)nc12 | -10% (inactive) |
| O=C(NCCN1CCOCC1)[C@H](Cc1ccccc1)N1C(=O)c2ccccc2C1=O | 2% (inactive) |
| O=c1c(/C=N/O)coc2ccc(Cl)cc12 | -2% (inactive) |
| CCCCN1C(=O)/C(=C(/C#N)C(N)=O)c2ccccc21 | -2% (inactive) |
| CCOC(=O)c1cc2occc2n1CC(=O)N1CCN(C(=O)c2ccco2)CC1 | -10% (inactive) |
| Cc1ccc(CNC(=O)Cn2c(=O)c3sccc3n(Cc3cccc([N+](=O)[O-])c3)c2=O)cc1 | 2% (inactive) |
| O=C(NCCCN1CCN(c2ccc(F)cc2)CC1)Nc1ccc([N+](=O)[O-])cc1 | 26% (inactive) |
| Cc1cn(COC/C=C/c2ccccc2)c(=O)[nH]c1=O | 2% (inactive) |
| COc1ccc(SC[C@H](Cc2ccccc2)N2CCN(CCc3ccccc3)CCC2=O)cc1 | 16% (inactive) |

| SMILES | percent response |
| --- | --- |
| CN(C)CCCNC(=O)c1cc(C(=O)Cc2ccc(Cl)cc2)c[nH]1 | 3% (inactive) |
| O=C(CN1C(=O)c2cccnc2Oc2ccc(Cl)cc21)Nc1ccc(F)cc1 | 1% (inactive) |
| N=c1c2c(-c3ccccc3)c(-c3ccccc3)n(Cc3ccccc3)c2ncn1CCCO | 21% (inactive) |
| Cc1ccc(N2C(=O)CC(N3CCSCC3)C2=O)c(C)c1 (stereo unspecified) | 2% (inactive) |
| CC(C)(C)NC(=O)c1cccc(NC(=O)Cc2ccc(Br)cc2)c1 | 1% (inactive) |
| COc1cc2c(cc1OC)CN(C(=O)c1ccc(S(=O)(=O)N3CCCCCC3)cc1)CC2 | -1% (inactive) |
| Cc1c(S(=O)(=O)NCc2ccccc2)c(=O)n(C)c(=O)n1C | 2% (inactive) |
| C=CCN1C=C2C(=O)C(C)(OC(=O)CCc3ccccc3)C(=O)C=C2C=C1c1ccc(C#N)cc1 (stereo unspecified) | -1% (inactive) |
| C#CCOCCOCCOCCNc1nc(N2CCN(C(=O)C([C@@H](C)CC)n3cc(C(N)COC(=O)C(F)(F)F)nn3)CC2)nc(N2CCN(C(=O)[C@H](CCCCN)n3cc(C(N)CC(C)C)nn3)CC2)n1 (stereo partly specified) | 52% (inactive) |
| O=C(Nc1ccn(Cc2ccccc2)n1)c1cccc(F)c1 | -3% (inactive) |
| Cc1cnc(NC(=O)Cn2cnc3c2c(=O)n(C)c(=O)n3C)s1 | -16% (inactive) |
| CC1(C)Cc2cccc(OCC(=O)N3CCN(c4ccc([N+](=O)[O-])cc4)CC3)c2O1 | 1% (inactive) |
| CCCCCCCCCCOC(=O)Cn1c(COc2cccc(OC)c2)[n+](C)c2ccccc21 | 115% (active) |
| CCC(C)OC(=O)C(C)Oc1ccc(-c2ccccc2)cc1 (stereo unspecified) | 10% (inactive) |
| Cc1ccccc1CCN(CC(=O)NC1CCCCC1)C(=O)c1csnn1 | -24% (inactive) |
| Cc1nn(-c2ccccc2)c(C)c1NC(=O)CCl | -2% (inactive) |
| COc1ccccc1CC(=O)Nc1ccc([N+](=O)[O-])cc1OC | 0% (inactive) |
| O=C(Nc1cccnc1)c1cc(Cl)ccc1Cl | 3% (inactive) |
| O=C(c1ccco1)N1CCN(c2cccc(Cl)c2)CC1 | 0% (inactive) |
| CN(C)CC(O)COc1ccc(C(C)(C)c2ccc(OCC(O)CN(C)C)cc2)cc1 (stereo unspecified) | 48% (inactive) |
